Test results reported in the supplement of paper PMC11417369.
± gives the standard deviation of the averaged measurements. In all, about 25,000 sequences were measured (“ln(normalized median fluorescence intensity)”: median about 10, highest 2% from about 12 on). What follows is part of a selection rich in the highest values, with near analogues and random picks from the rest.

Test system: PfAP2-G AP2 domain (GST-tagged)
Assay: gcPBM binding intensity (ln(normalized median fluorescence intensity)); higher = stronger DNA binding
Outline: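 After 1 h on an Agilent 4 × 180k array of primer-extended double-stranded 36-bp intergenic genomic probes and negative controls, bound GST-tagged P. falciparum DNA-binding domains were detected with Alexa488 anti-GST antibody and scanned at 488 nm. The domains had been expressed in E. coli, and binding took place in 1× PBS with 1% milk, 0.2 mg/ml BSA, 0.5% salmon testes DNA and 0.03% Triton X-100. Binding intensity is the highest Masliner-normalised natural-log median intensity across replicate spots of either probe orientation.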

Sequence	gcPBM binding intensity (ln)
TTCCTTAATCAATATTGTACTTTTTATAAATTTAGT [XGTACX_site3678]	11.4 ± 0.85
TTTTTTATGAGGTGGTGTACTTTTTTTTTTTTCTTT [XGTACX_site8550]	11.7 ± 0.97
ATTTATATTTATAAATGTACACATATATATTTCATT [XGTACX_site2723]	11.2 ± 0.63
AATATACACCCGTGTACACAAATATTTACAAAACGT [CACACA_site4786]	11.7 ± 1.1
ATAAAATAAAAAAGTAGTACACACTTCACGATATTT [XGTACX_site8289]	11.5 ± 0.84
AAAAAAATAAAACACATACATATATGTATATATATA [GTGCAC_negctrl_site390]	9.77 ± 0.2
AAAAAAAAAAAAAAAAGTACACAAATTTTAAAAATT [XGTACX_site3006]	11.6 ± 0.88
ATAATCACAAATAATTGTACATTTTGTTATATATAT [XGTACX_site7704]	10.8 ± 0.45
ATATATATTTATAGGTGTACAAAATACTATTTTAGG [XGTACX_site8499]	11.3 ± 0.82
AAGGAACTATAATATACACACATAAGTGTACTTATA [CACACA_site7816]	11.5 ± 1
TTAAAAATTATGGATACACACATATATATATATATT [CACACA_site2383]	10.2 ± 0.2
AAAGATATTTTTATCTCACACATATAATATATATAT [CACACA_site5478]	9.84 ± 0.16
AATGTACAAATACGTACACACATATTTATATTTATA [CACACA_site6833]	11.6 ± 0.99
TTTATATTTAAAAGGATGCACTACAAATTCTAAATA	10.3 ± 0.3
AACAATGTTGTACATACACACACACTAATAAAAAAT [CACACA_site8758]	11.4 ± 0.95
TATAAATAAAAGTGTACACACATTAAAATCAAACGT [CACACA_site5316]	11.7 ± 0.89
TTAATTTTATTTTTTTGTACACATAAATATTATAAA [XGTACX_site4680]	11.4 ± 0.91
ATTATACAAAATGGTAAGGAAAAGGAAATTTTTTTT [CACACA_negctrl_site1090]	9.77 ± 0.014
TTTATTAATTTATAGTGTACATATTAATAATATATT [XGTACX_site7949]	11.3 ± 0.68
AAATATATATTCAAAAGTACACAATTTGTTAATAAT [XGTACX_site8917]	11.4 ± 0.82
ATATAATAGAAGTGTACACACATATTTATGGGTGTA [CACACA_site5686]	11.5 ± 0.91
AAAAAAAAAAAAAAAAGTACAGACGTCAAAAAAAAA [XGTACX_site4817]	11.6 ± 0.76
GACATATTCCCCCCCACACACACACCCACATACATA [CACACA_site2302]	11.8 ± 0.71

Sequence	gcPBM binding intensity (ln)
TATATAATATATTAATGTACGTTATATGTATTCCTT [XGTACX_site6140]	11.2 ± 0.81
ATAAGAAAAAGACACACACACAAAAAAAAAAAAAAA [CACACA_site2828]	9.95 ± 0.49
ATAACATAACATAATACACACATATAAAAAAGAAAT [CACACA_site3028]	10.1 ± 0.18
CATATATATTTTATTTGTACGTATAAAAAAACAAAA [XGTACX_site4253]	11.5 ± 1.1
ATAAAATATAAAAAAAGTACAAAAAAAAAAAAAAAA [XGTACX_site6657]	11.2 ± 1.1
TTTCAAACAAAAAGACGTACACTGAAGTTATCCGTC [XGTACX_site8824]	11.8 ± 1
CTTTTGCCCAAAAAGGTACACACCACAATGTACATA [CACACA_site809]	11.6 ± 0.91
GTGTTTTTATTATTTTGTACACATATATTTAATATT [XGTACX_site2109]	11.5 ± 0.87
AATTTCAATTTCTGTTGTACACTTTTTAATAGTAAA [XGTACX_site4085]	11.4 ± 0.88
AAAAAAAAAAAATGTGCACACGCGTACAGACAAAAA [CACACA_site2005]	11.8 ± 0.99
AATTAAAAAAAATACACACACACATACACATATATA [CACACA_site3298]	10.2 ± 0.22
AGGACTAATATTTGAACACACATATAACATATACAT [CACACA_site7803]	9.95 ± 0.085
TCTTTTGCCCAAAAAGGTACACACCACAATTTAAAT [XGTACX_site1482]	11.4 ± 0.88
ATATATATATATATATGTACTAAATATTCATCCTTA [XGTACX_site6039]	11 ± 0.65
CATACATATACTTTGTGTACATATATATATTATATA [XGTACX_site97]	11.4 ± 0.78
AATTTACATATATATTGTACATTTATGTATATATAT [XGTACX_site4186]	10.7 ± 0.52
TCAAAGGAATTTTTATGTACATATAAACTTTATTCT [XGTACX_site3432]	11.2 ± 0.76
GTATATGAATGTTCATGTACATAATAAAATATATAA [XGTACX_site250]	11 ± 0.56
ATAAATATAACATATTGTACCCTTAAAAAGGAACAA [XGTACX_site352]	11.7 ± 0.96
GGATGATTAAGGGGGACACACGTTTATATATTTATA [CACACA_site4342]	11.7 ± 0.9
ATTTTTTTTTCTTGTACACACTATTTTATAATTTTA [CACACA_site6102]	11.6 ± 0.93
ATTAAATCATATGAATGTACGGATATATATATTTCC [XGTACX_site8650]	10.7 ± 0.48
